Starred links: 1 amine or outer side, 2 acyl side, 3 side chain; linkers in the order of their positions; H or OH if unused. Positions of bridges follow the written chain, without caps; N, C: chain ends. Non-standard residues stand in square brackets, D forms with d. Residues, ends and D or L forms follow the SMILES beside them. Chains are numbered I, II in the order given. Actinocin(9to1) = Cc1c2oc3c(C)ccc(C(=O)[*:1])c3nc-2c(C(=O)[*:2])c(N)c1=O; NMeV = CN[CH](C(=O)O)C(C)C; Sar = CNCC(=O)O
Experiment: qHTS profiling of the MIPE4 collection as inhibitors of Plasmodium falciparum (DD2) proliferation (AID 743345)
Settings: P. falciparum Dd2 in erythrocytes, SYBR Green DNA, 72 h; at 28.5 µM (top of the series) unless noted
Text: Plasmodium falciparum is a virulent malarial parasite that kills 1-2 million people worldwide each year. Transmitted by mosquitoes, the sporozoite form of the parasite enters the blood stream to infect hepatocytes, where they become merozoites that infect red blood cells (erythrocytes). Within erythrocytes, merozoites begin a […] cycle of growth and division, after which the parasite is released to infect new red blood cells. Gametocytes, which form within erythrocytes as well, circulate in the bloodstream and are ingested by the mosquito, thereby completing the life cycle. To profile malarial isolates for differential chemical responses and to identify inhibitors of malarial growth, an assay that measures P. falciparum growth and replication within erythrocytes was employed. This assay uses a DNA binding fluorescent dye (SYBR Green) to detect parasite DNA following cell lysis. Because mature erythrocytes lack DNA, only Plasmodium-derived DNA is detected.
The SYBR Green viability assay was adapted from a method described previously (Plouffe et al., 2008). For screening 3 ul culture medium was dispensed into 1536 well black clear bottom plates (Aurora Biotechnologies) using a Multidrop Combi (Thermo Fisher Scientific Inc.), 23 nL compounds in DMSO were added by a pin tool (Kalypsys), and 5 ul of erythrocytes infected with P. falciparum (0.3% parasitemia, 2.5% hematocrit final concentration) were added. The plates were incubated at 37 C in a humidified incubator in 5% CO2 for 72 h, and 2 ul lysis buffer (20 mM Tris HCl, 10 mM EDTA, 0.16% saponin, 1.6% triton X, 10X SYBR Green I supplied as 10,000X […] by Invitrogen) was added to each well. The plates were mixed for 25 sec with gentle shaking and incubated overnight at room temperature in the dark. The following morning, fluorescence intensity at 485(14) nm excitation and 535(25) nm emission wavelengths was measured on an EnVision (Perkin Elmer) plate reader. Plate reads were normalized relative to the control inhibitor (0.29 uM artemisinin) and vehicle (DMSO) wells present on each plate and then corrected by an algorithm using vehicle-only control plates at the beginning and end of the compound plate stack.

Row | SMILES | parasite growth remaining, % of DMSO control (lower = more inhibition)
1 | Cc1onc(-c2ccccc2)c1C(=O)N[C@@H]1C(=O)N2[C@@H](C(=O)O)C(C)(C)S[C@@H]12 | 99.9%
2 | CNC(=O)Nc1ccc(-c2nc(N3CC4CCC(C3)O4)c3cnn(C4CCC5(CC4)OCCO5)c3n2)cc1 | 7.38%
3 | CCCNC(=O)[C@H]1O[C@H]1C(=O)N[C@H](C(=O)N1CCC[C@@H]1C(=O)OC)C(C)CC (stereo not given in full) | 94.3%
4 | COc1cc(C)c(C=CC(C)=CC=CC(C)=CC(=O)O)c(C)c1C | 115%
5 | C[C@H]1[C@@H](OC(=O)CCC(=O)O)O[C@@H]2O[C@@]3(C)CC[C@@H]4[C@H](C)CC[C@@H]1[C@@]24OO3 | 7.38%
6 | O=C1NCCc2[nH]c(-c3ccncc3)cc21 | 39%
7 | Cc1c2oc3c(C)ccc(C(=O)NC4C(=O)NC(C(C)C)C(=O)N5CCCC5C(=O)N(C)CC(=O)N(C)C(C(C)C)C(=O)OC4C)c3nc-2c(C(=O)NC2C(=O)NC(C(C)C)C(=O)N3CCCC3C(=O)N(C)CC(=O)N(C)C(C(C)C)C(=O)OC2C)c(N)c1=O (stereo not given) (I: TVP[Sar][NMeV] / II: TVP[Sar][NMeV]; ester I:1-I:C, II:1-II:C; linker I:N-II:N via Actinocin(9to1); configuration not given here) | 3.9%
8 | CN(C)CCN1C(=O)c2cccc3cc(N)cc(c23)C1=O | 12.6%
9 | COc1cc(N2CCC(C(N)=O)CC2)ccc1Nc1nc(N)c(Cl)c(Nc2ccccc2S(=O)(=O)C(C)C)n1 | 37.8%
10 | Cc1[nH]c(C=C2C(=O)Nc3ccccc32)c(C)c1CCC(=O)O | 176%
11 | COc1cccc2c1C(=O)c1c(O)c3c(c(O)c1C2=O)C[C@@](O)(C(C)=O)C[C@H]3O[C@H]1C[C@H](N)[C@H](O)[C@H](C)O1 | 5.82%
12 | C[C@]12C=CC(=O)N[C@@H]1CC[C@H]1[C@H]3CC[C@@H](C(=O)Nc4cc(C(F)(F)F)ccc4C(F)(F)F)[C@@]3(C)CC[C@@H]12 | 9.12%
13 | COc1ccc(S(=O)(=O)Nc2cccnc2Nc2ccc(O)cc2)cc1 | 94%
14 | CC(C=CC1=C(C)CCCC1(C)C)=CC=CC(C)=CC(=O)Nc1ccc(O)cc1 | 6.69% [at 57.5 µM]
15 | CC(C)N1[N]C(=C2C=c3cc(O)ccc3=N2)c2c(N)ncnc21 | 13.1%
16 | CC(=O)ON=C1C(c2c(O)[nH]c3cc(Br)ccc23)=Nc2ccccc21 | 6.76%
17 | O=C(CN1C(=O)C2(CCCC2)NC[C@H]1c1cc(F)cc(F)c1)Nc1ccc2c(c1)C[C@@]1(C2)C(=O)Nc2ncccc21 | 86.9%
18 | Cn1cc(C2=C(c3c4n(c5ccccc35)CCC(CN)C4)C(=O)NC2=O)c2ccccc21 (stereo not given) | 5.71%
19 | O=S(=O)(O)CCSSCCS(=O)(=O)O | 89%
20 | COc1ccc(C=Cc2cc(OC)c(OC)c(OC)c2)cc1NC(=O)[C@H](N)CO | 75.1%

Row | SMILES | parasite growth remaining, % of DMSO control (lower = more inhibition)
21 | c1cncc(CN2CCC(n3ncc4c(N5CCOCC5)nc(-c5ccc6[nH]ccc6c5)nc43)CC2)c1 | 6.76%
22 | CN[C@@H]1C[C@H]2O[C@@](C)([C@H]1OC)n1c3ccccc3c3c4c(c5c6ccccc6n2c5c31)C(=O)N[C@H]4O | 6.48%
23 | C[C@H]1COc2c(N3CCN(C)CC3)c(F)cc3c(=O)c(C(=O)O)cn1c23 | 69.9%
24 | CCC(C(=O)O)C1CCC(C)C(C(C)C(O)C(C)C(=O)C(CC)C2OC3(C=CC(O)[C@@]4(CC[C@](C)(C5CC[C@@](O)(CC)C(C)O5)O4)O3)C(C)CC2C)O1 (stereo not given in full) | 6.02%
25 | O=C(C=Cc1ccc(CN(CCO)CCc2c[nH]c3ccccc23)cc1)NO | 6.71%
26 | CC(=O)O[C@]1(C(C)=O)CC[C@H]2[C@@H]3C=C(C)C4=CC(=O)CC[C@]4(C)[C@@H]3CC[C@@]21C | 73.4%
27 | CC1(C)[C@H](O[C@H]2O[C@H](C(=O)O)[C@@H](O)[C@H](O)[C@H]2O[C@@H]2O[C@H](C(=O)O)[C@@H](O)[C@H](O)[C@H]2O)CC[C@@]2(C)[C@H]1CC[C@]1(C)[C@H]2C(=O)C=C2[C@H]3C[C@@](C)(C(=O)O)CC[C@]3(C)CC[C@]21C | 97.4%
28 | COc1ccc(CCC(=O)c2c(O)cc(O[C@@H]3O[C@H](CO)[C@@H](O)[C@H](O)[C@@H]3O[C@@H]3O[C@@H](C)[C@H](O)[C@@H](O)[C@@H]3O)cc2O)cc1O | 17.8%
29 | C[C@@H](Oc1ccc2[nH]nc(C=Cc3cnn(CCO)c3)c2c1)c1c(Cl)cncc1Cl | 8.67%
30 | CCOC(=O)[C@H](CCc1ccccc1)N[C@@H](C)C(=O)N1[C@@H](C(=O)O)C[C@H]2CCC[C@@H]21 | 9.73%
31 | N#Cc1cc(NC(=O)Nc2nnc(-c3ccncc3)s2)ccc1-c1cn[nH]c1 | 101%
32 | NC(=O)c1ncn([C@@H]2O[C@H](CO)[C@@H](O)[C@@H]2O)c1O | 33.1%
33 | C[C@@]12C(=O)OC(=O)[C@@]1(C)C1CCC2O1 | 14.9%
34 | Cc1noc(-c2ccc(CSCCC(=O)O)cc2)c1NC(=O)OC(C)c1ccccc1Cl (stereo not given) | 96%
35 | Cc1ccc(-n2[nH]c(C)c(N=Nc3cccc(-c4cccc(C(=O)O)c4)c3O)c2=O)cc1C | 92.5%
36 | COc1cc(O)c2c(c1)C1OC1C[C@H](O)[C@H](O)C(=O)C=CC[C@H](C)OC2=O (stereo not given in full) | 10.6%
37 | FC(F)(F)c1ccc(Nc2nc3ccc(Oc4ccnc(-c5ncc(C(F)(F)F)[nH]5)c4)cc3[nH]2)cc1 | 48.6%
38 | CC(=O)C1=C(O)C=C2Oc3c(C(C)=O)c(O)c(C)c(O)c3C2(C)C1=O (stereo not given) | 97.8%
39 | C#CCC(Cc1cnc2nc(N)nc(N)c2n1)c1ccc(C(=O)N[C@@H](CCC(=O)O)C(=O)O)cc1 (stereo not given in full) | 8.51%
40 | NC(=O)Nc1sc(-c2ccc(F)cc2)cc1C(N)=O | 8.68%
